Measurements: the supplement of paper PMC6555819

Key:
Test in all cases: PBM binding z-score (relative to random genomic background probes); higher = stronger binding; sequences stand for … in GC…GCGATTGACAGCGTAGAATGAAGG
[1] = tested on: FXR:RXRa (NR concentration 270 nM, RXRa partner concentration 90 nM)
Summary of the method: (§1)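 Regression normalization was applied to scanned fluorescence from custom Agilent 4×180K protein-binding microarrays. Before scanning, arrays were incubated 1 h with ligand-free nuclear receptor dimers, and binding was detected with antibodies against each partner (one per run). Binding z-scores use the random background probes as reference.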

[2] = tested on: LXRa:RXRa (NR concentration 270 nM, RXRa partner concentration 90 nM)
Summary of the method: as §1

[3] = tested on: LXRa homodimer (NR concentration 270 nM)
Summary of the method: as §1

[4] = tested on: LXRb:RXRa (NR concentration 270 nM, RXRa partner concentration 90 nM)
Summary of the method: as §1

[5] = tested on: LXRb homodimer (NR concentration 270 nM)
Summary of the method: as §1

[6] = tested on: PPARa:RXRa (NR concentration 270 nM, RXRa partner concentration 90 nM)
Summary of the method: as §1

[7] = tested on: PPARg:RXRa (NR concentration 180 nM, RXRa partner concentration 90 nM)
Summary of the method: as §1

[8] = tested on: PPARg:RXRa 270nM:90nM, anti-RXR (NR concentration 270 nM, RXRa partner concentration 90 nM)
Summary of the method: as §1

[9] = tested on: PPARg:RXRa 30nM:10nM, anti-RXR (NR concentration 30 nM, RXRa partner concentration 10 nM)
Summary of the method: as §1

[10] = tested on: PPARg:RXRa 90nM:30nM, anti-RXR (NR concentration 90 nM, RXRa partner concentration 30 nM)
Summary of the method: as §1

[11] = tested on: PPARg:RXRa DBDmut IVT, anti-RXR (DBD mutation: RXRa K156A/R161A, NR concentration 270 nM, RXRa partner concentration 90 nM)
Summary of the method: as §1

[12] = tested on: PPARg:RXRa IVT, anti-PPARg (NR concentration 270 nM, RXRa partner concentration 90 nM)
Summary of the method: as §1

[13] = tested on: PPARg DBDmut:RXRa IVT, anti-PPARg (DBD mutation: PPARg1 K132A/R137A, NR concentration 270 nM, RXRa partner concentration 90 nM)
Summary of the method: as §1

[14] = tested on: PPARg DBDmut IVT, anti-PPARg (DBD mutation: PPARg1 K132A/R137A, NR concentration 270 nM)
Summary of the method: as §1

[15] = tested on: PPARg homodimer (NR concentration 180 nM)
Summary of the method: as §1

[16] = tested on: PXR:RXRa (NR concentration 270 nM, RXRa partner concentration 90 nM)
Summary of the method: as §1

[17] = tested on: PXR homodimer (NR concentration 270 nM)
Summary of the method: as §1

[18] = tested on: RARa:RXR (NR concentration 270 nM, RXRa partner concentration 90 nM)
Summary of the method: as §1

[19] = tested on: RARa homodimer (NR concentration 270 nM)
Summary of the method: as §1

[20] = tested on: RARb:RXRa (NR concentration 270 nM, RXRa partner concentration 90 nM)
Summary of the method: as §1

Sequence | PBM binding z-score [1] | PBM binding z-score [2] | PBM binding z-score [3] | PBM binding z-score [4] | PBM binding z-score [5] | PBM binding z-score [6] | PBM binding z-score [7] | PBM binding z-score [8] | PBM binding z-score [9] | PBM binding z-score [10] | PBM binding z-score [11] | PBM binding z-score [12] | PBM binding z-score [13] | PBM binding z-score [14] | PBM binding z-score [15] | PBM binding z-score [16] | PBM binding z-score [17] | PBM binding z-score [18] | PBM binding z-score [19] | PBM binding z-score [20]
TCATATAGGTAATACGGGTGAAAGTCGGCATCTA | 0.703 | 0.697 | 0.104 | 0.839 | 0.196 | 1.79 | 1.31 | 2.56 | 3.81 | 3.07 | 3.97 | 3.5 | 0.9 | 0.874 | 0.552 | 0.662 | 0.363 | 1.01 | 1.49 | 0.495
TATACAGGGTCAAAGGCCAGAGTCCGAATGTCGA | 6.58 | 6.06 | 2.35 | 4.71 | 2.55 | 5.85 | 7.34 | 7.02 | 4.84 | 6.68 | 2.36 | 4.8 | 1.49 | 0.522 | 2.08 | 4.27 | 0.713 | 5.31 | 0.835 | 4.31
TCTCGGAGGACACGAAGATCAGAGCTTTCCAGAG | 0.203 | -0.201 | -0.688 | -0.685 | -1.08 | 0.0727 | 0.181 | 0.96 | 2.25 | 1.67 | 1.06 | -0.251 | -1.11 | -0.408 | -0.646 | -0.151 | -0.592 | 0.08 | -0.514 | 1.21
ATCGAAAGGTCGTGAGCTGAGTATACAGAAAGGC | 4.79 | 3.91 | 0.0249 | 3.03 | 0.117 | 4.86 | 3.35 | 4 | 1.23 | 2.6 | -0.173 | 1.49 | 0.42 | 0.76 | 1.16 | 2.75 | 0.0585 | 3.56 | -0.0844 | 3.76
AATACAGGTTCACTAGGCCAGAGTAGGTACGAAT | 1.7 | 2.58 | 0.711 | 1.5 | 0.333 | 3.19 | 3.24 | 2.98 | 0.739 | 1.97 | 1.36 | 2.73 | 1.46 | 0.869 | 0.811 | 1.47 | 0.559 | 1.64 | 0.374 | 1.78
CATCCAAGGTCAATGCTAGGTCAGTGAAAGCATT | 6.67 | 5.98 | 4.36 | 4.42 | 1.77 | 5.06 | 4.32 | 4.66 | 1.44 | 3.53 | 3.38 | 4.16 | 0.505 | 0.239 | 5.51 | 4.73 | 1.76 | 5.95 | 2.23 | 5.04
GCGACTGGGTCATCAGCAGGTTACCATAACTTAA | 2.66 | 1.93 | -0.34 | 2.04 | -1.03 | 4.06 | 5.18 | 4.73 | 1.52 | 3.88 | 5.38 | 5.94 | 0.513 | -0.691 | 1.31 | 2.22 | -0.585 | 3.39 | -0.469 | 3.23
GCATATAGGTAATACAAGGTGAAAGTGCGATTGT | 1.29 | 2.52 | 0.475 | 0.725 | -0.0302 | 2.26 | 1.96 | 2.57 | 1.04 | 2 | 3.95 | 3.56 | 1.03 | 1.01 | 0.954 | 0.734 | 0.452 | 1.35 | 0.831 | 0.52
CAAACTAGGTCACCGGAAGGTCGAAGTCCGCATG | 4.63 | 4.34 | 1.21 | 3.06 | 0.673 | 5.6 | 9.2 | 7.5 | 5.41 | 7.33 | 8.58 | 9.05 | 2.73 | 2.92 | 3.05 | 3.91 | 0.000336 | 4.49 | 1.1 | 4.8
AATACCGGGTCATCGTAGGCCAGAGTACGCACAG | 6.17 | 5.51 | 1.68 | 3.93 | 0.968 | 5.4 | 5.83 | 5.07 | 2.01 | 3.89 | 2.9 | 4.61 | 2.58 | 2.08 | 2.01 | 4.56 | 0.459 | 4.53 | 0.886 | 3.67
TCGTATAGGTAAACAGGTGAAAGTCCGTAAGTTA | 1.19 | 0.963 | 0.191 | 0.852 | 0.0957 | 1.95 | 1.46 | 2.64 | 2.92 | 2.76 | 2.73 | 2.33 | 0.663 | 0.619 | 1.46 | 0.831 | 0.735 | 1.22 | 1.47 | 0.797
CGAATTAGGTCAGAACAGGACAGTGAAGGATGAT | 1.56 | 1.31 | 0.144 | 0.781 | 0.086 | 3.41 | 4.98 | 4.59 | 2.05 | 3.65 | 7.02 | 7.15 | 2.8 | 1.42 | 1.73 | 1.09 | 0.149 | 1.31 | 1.19 | 3.29
CGAACGAGGGCATGAGTTGAAAGCAAATGCCGAT | 0.434 | 0.165 | -0.523 | 0.0977 | -0.959 | 1.85 | 1.37 | 1.83 | 0.552 | 1.12 | 2.92 | 2.09 | -0.35 | -0.394 | 0.0525 | 0.538 | -0.57 | 0.846 | -0.757 | 1.96
TCTATTAGTTGATTAGGGCAACAGAAACAGCGGA | 0.997 | 0.779 | 0.0498 | 0.646 | 0.947 | 1.01 | 0.317 | 1.96 | 3.53 | 2.85 | 2.04 | 1.59 | 1.69 | 1.06 | 1.02 | 0.573 | 0.374 | 0.636 | 1.08 | 0.82
TATCGGAGGACACGAAGGTCAGAGCTTTCCAGAG | 1.17 | 1.65 | 1.08 | 1.14 | -0.0992 | 1.88 | 0.951 | 1.18 | 0.288 | 0.613 | 0.135 | 1.54 | -0.485 | -0.6 | 1.67 | 1.9 | 1.2 | 2.05 | 0.593 | 3.22
